Only some compounds are listed: those with a hit (about 5.6% of all), similar ones and a draw of the others.
PHOSPHO1 block: PubChem AID 1565. Phosphoethanolamine/phosphocholine phosphatase (Homo sapiens), Q8TCT1. recombinant PHOSPHO1, absorbance phosphatase assay. inhibition, % at 13.3 µM. 290,000 compounds, 1.1% hits; in the data active means inhibition above about 60%
Target sequence (Q8TCT1 whole entry, looked up): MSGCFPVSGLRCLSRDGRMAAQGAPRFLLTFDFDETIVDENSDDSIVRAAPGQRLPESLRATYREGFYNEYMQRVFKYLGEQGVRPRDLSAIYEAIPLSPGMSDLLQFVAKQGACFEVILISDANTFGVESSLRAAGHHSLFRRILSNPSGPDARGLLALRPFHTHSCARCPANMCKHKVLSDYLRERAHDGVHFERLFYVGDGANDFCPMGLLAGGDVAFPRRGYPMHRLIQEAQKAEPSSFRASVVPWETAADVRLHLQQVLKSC
PfG6PD inh: PfG6PD enzyme inhibitors, primary screen, biochemical, fluorescence intensity, uHTS. 350,000 compounds, 0.78% hits. PfGluPho enzyme, NADPH resazurin-diaphorase fluorescence. inhibition, % at 20 µM;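 active means inhibition reaching at least a set limit at 20 µM in the primary screen, cut at about 59% in these data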;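 further: 0% = DMSO wells with substrate and 100% = DMSO wells lacking glucose-6-phosphate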
Cardio protect: cardioprotection against H2O2-induced cell death, primary screen, uHTS, H9c2 cells, ATPLite luminescence. 360,000 compounds, 0.63% hits. protection from H2O2 cell death, % at 20 µM. H9c2 cardiomyocytes, H2O2 injury protection, 2 h;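 active means compounds giving at least 50% protection of heart cells from peroxide-induced death in the single-dose screen, raw or plate-pattern-corrected value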;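 further: 0% = DMSO wells with peroxide and 100% = DMSO wells without peroxide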
M18AAP inhibitor: PfM18AAP inhibitors, malaria aminopeptidase, primary screen, biochemical, QFRET, recombinant enzyme; M18 aspartyl aminopeptidase (Plasmodium falciparum 3D7); inhibition, % at 7.35 µM; H-Glu-NHMec fluorogenic cleavage; 290,000 compounds, 1.2% hits;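 active means inhibition above the campaign mean inhibition over all tested compounds plus 3 SD, cut at about 28% in these data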;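 further: 0% = plate median of test compound wells and 100% = 2 mM ZnCl2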
ALR H2O2 inh: inhibitors of human ALR sulfhydryl oxidase, primary screen, biochemical, H2O2 detection, HRP-luminol luminescence, single point. 290,000 compounds, 3.8% hits. purified ALR, DTT oxidation. FAD-linked sulfhydryl oxidase ALR (Homo sapiens), P55789. inhibition, % (test concentration not listed);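 active means mean replicate inhibition above about 79%, with every replicate also reaching it, limit read from the data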
Target sequence (P55789 whole entry, looked up): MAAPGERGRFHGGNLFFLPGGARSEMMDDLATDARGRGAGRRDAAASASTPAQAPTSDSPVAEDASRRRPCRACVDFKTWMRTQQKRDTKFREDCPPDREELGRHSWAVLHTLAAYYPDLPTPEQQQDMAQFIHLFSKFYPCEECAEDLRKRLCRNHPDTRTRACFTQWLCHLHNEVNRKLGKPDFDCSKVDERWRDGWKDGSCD
Active calls of the source: *; x = no result shown.

SMILES	PHOSPHO1 block	PfG6PD inh	Cardio protect	M18AAP inhibitor	ALR H2O2 inh
Clc1cccc(Nc2ncnc3ccc(Br)cc23)c1	62.0*	21.2	-17.7	-0.5	-1.8
CCCc1cc(=O)n2nc(N3CCC(C(=O)N4CCN(c5ccc(OC)cc5)CC4)CC3)sc2n1	63.6*	-11.3	-4.1	4.5	70.1
OC(CSc1ccccc1)CN1CCN(c2ccc(Cl)cc2)CC1 (stereo unspecified)	x	4.2	0.2	x	x
Cc1ccc(NC(=O)CSCC(=O)NC2=NCCS2)cc1	x	-0.1	2.2	x	98.5*
Cc1ccc(C(=O)Nc2ccc3c(c2)nc2n3CCSC2)cc1	16.3	7.7	-13.6	2.3	98.3*
CC(C)c1ccc(/C=N/Nc2cc(N3CCOCC3)nc(N3CCOCC3)n2)cc1	-12.1	22.0	-5.8	-0.5	6.4
C=CCn1c(SCC(=O)c2ccc(OC)cc2)nnc1-c1ccc2c(c1)OCO2	1.4	27.0	-1.4	8.8	97.9*
CCC(CC)C(=O)N1CCN(c2ccccc2)CC1	28.1	-0.1	-4.0	1.4	98.2*
CC(=O)Nc1c(O)nc(SCC(=O)N2CCCCC2)[nH]c1=O	x	-14.7	-5.4	x	x
NS(=O)(=O)c1ccc(CCNC(=O)c2ccc(C#CC3(O)CCCCC3)cc2)cc1	32.5	-13.3	71.4*	1.1	-9.8
CCOc1ccccc1N1CC(O)=C(c2nc3ccccc3s2)C1=N	-6.7	54.6	95.2*	2.3	-0.4
O=C(NNC(=S)NC(=O)c1ccccc1[N+](=O)[O-])c1ccccc1[N+](=O)[O-]	85.0*	-19.9	-0.8	9.4	-2.0
Cc1[nH]c2ccc(-c3n[nH]c(=S)n3C)cc2c1C	98.1*	17.7	-6.2	25.6	98.0*
CCOc1ccc(Br)cc1S(=O)(=O)Nc1cccc(S(=O)(=O)N2CCOCC2)c1	x	0.1	-12.7	x	x
O=C(Oc1ccc(/C=N/O)cc1)c1ccccc1Cl	-54.0	-12.9	-5.4	4.9	99.2*
CCCCc1c(O)nc(SCC(=O)c2ccccc2)n(-c2ccccc2)c1=O	41.8	-19.4	11.6	-14.5	3.5
O=C(NCCSc1c[nH]c2ccccc12)c1c(F)cccc1F	43.7	21.8	11.3	7.0	x
O=C(Nc1ccccc1N1CCOCC1)c1cc(-c2ccco2)nc2ccccc12	37.6	13.7	7.5	-21.1	-0.9
Cc1ccc(C(=O)Nc2cccc([N+](=O)[O-])c2)cc1S(=O)(=O)Nc1ccc(C(=O)O)cc1	1.8	-13.3	2.6	-5.3	82.2*
Cc1ccc(NC(=O)COC(=O)CSC(=S)N2CCOCC2)cc1C	15.0	22.1	1.4	4.8	x
COc1ccc(C)cc1N1CC(C(=O)Nc2cccc(C(=O)NC3CC3)c2)CC1=O (stereo unspecified)	x	2.2	6.1	x	x
O=C(NCC1CCCCC1)c1ccc2nc([C@@H]3O[C@H](CO)[C@H](O)[C@H](O)[C@H]3O)[nH]c2c1	x	x	-1.2	x	x
CC(=O)Nc1ccc(S(=O)(=O)N[C@@H](C)C(=O)N2CCN(c3ccccn3)CC2)cc1	x	6.5	-1.7	x	98.9*
CCCCCNC(=O)CC1Nc2c3ccccc3nc(=S)n2C1=O (stereo unspecified)	65.1*	-7.5	-5.9	-4.2	10.3
C/C(=N\Nc1cccc2cccnc12)c1ccccc1O	-42.6	0.3	-16.6	1.3	2.2
SMILES	PHOSPHO1 block	PfG6PD inh	Cardio protect	M18AAP inhibitor	ALR H2O2 inh
COc1ccc(N2CCCC2=O)cc1S(=O)(=O)N1CCOCC1	x	-6.0	-1.1	x	x
CSc1nc(O)cc(=O)n1-c1ccc(F)cc1	22.8	-18.8	-2.2	0.7	0.2
CCCc1cc(C(=O)N2CCCC(Nc3ccc(C)c(C)c3)C2)n(C)n1 (stereo unspecified)	36.4	-4.8	-4.5	4.2	98.4*
CC1(C(=O)O)Sc2[nH]c(=O)sc2C2c3ccccc3OC(=O)C21 (stereo unspecified)	37.0	-6.6	-4.9	30.2*	33.5
O=C1C[C@H](c2ccc(O)cc2)Oc2cc(O[C@@H]3O[C@H](CO)[C@@H](O)[C@H](O)[C@H]3O)cc(O[C@@H]3O[C@H](CO)[C@@H](O)[C@H](O)[C@H]3O)c21	x	-5.4	5.1	x	48.9
CCN1C(=O)c2cccc3c(S(=O)(=O)NCc4ccccc4)ccc1c23	x	18.7	0.8	x	-8.1
COc1ccc(-n2c(SCC(=O)Nc3ccccc3)nc(O)cc2=O)cc1	36.8	4.2	0.0	1.9	87.7*
CC(CC(=O)Nc1ccc2c(c1)c(=O)n(C)n2-c1ccccc1F)c1ccccc1 (stereo unspecified)	x	x	1.0	x	x
CCn1c(=S)[nH]c2ccccc21	71.2*	23.3	15.5	7.1	31.2
Cc1nn(CC(=O)NCCCN2CCCC2)c(=O)c2nn(-c3ccccc3)c(C)c12	42.0	11.2	4.1	5.8	2.1
Cc1cc(NC(=O)CSc2nnc(-c3ccc([N+](=O)[O-])cc3)o2)no1	67.8*	8.8	5.9	25.1	-10.7
CC(=O)c1cc(NC(=O)c2ccc(Cl)cc2)c(=O)oc1/C=C/N(C)C	21.6	0.9	12.3	-4.3	96.9*
Cc1cc2nc(-c3ccc(SCC(=O)N4CCN(C(=O)c5ccco5)CC4)nc3)[nH]c2cc1C	31.3	15.0	-10.0	0.8	98.7*
NS(=O)(=O)c1ccc(CCNC(=O)c2ccncc2)cc1	10.3	-15.0	6.1	0.4	2.8
Oc1ccc(NCc2cccc(OCc3ccc(F)cc3)c2)cc1	18.3	48.2	-16.2	24.3	x
COCCCNC(=O)CSC1=Nc2ccccc2C2=NC(CC(=O)NCc3ccccc3)C(=O)N12 (stereo unspecified)	40.3	7.6	-0.3	5.0	-7.4
CCOc1cc(C2C(C#N)=C(N)SC(N)=C2C#N)ccc1OCCN1CCOCC1	58.9	23.1	8.7	10.3	98.7*
COc1ccc(NS(=O)(=O)c2cc(NC(=O)Cc3n[nH]c(=O)c4ccccc34)ccc2OC)cc1	x	11.2	70.5*	x	x
Cc1c(N=C2NC(=O)/C(=C/c3ccc(O)cc3)S2)c(=O)n(-c2ccccc2)n1C	2.5	0.2	9.1	17.3	99.2*
CCNc1nc(NCC)n2c(SCC(=O)Nc3ccc(CC)cc3)nnc2n1	x	57.4	-1.5	x	98.7*
O=[N+]([O-])/C(C(Cl)=C(Cl)Cl)=C(\Sc1ccccc1)N1CCCCC1	20.8	-0.3	-10.4	3.8	97.6*
COc1ccc(NC(=S)Nc2cccc([N+](=O)[O-])c2)cc1	24.2	-7.2	-2.9	1.1	7.5
CSc1ccc(CN2CCC(C)(Oc3cccc(F)c3)C2)cc1 (stereo unspecified)	x	x	-2.3	x	x
O=C(CSc1ncnc2ccccc12)NCc1ccco1	8.0	-11.1	-2.2	1.9	98.5*
CC1CN(C(=S)Nc2ccc(Cl)cc2)CC(C)O1 (stereo unspecified)	-26.4	15.6	3.7	1.4	-6.6
Cc1[nH]c(C)c(S(=O)(=O)NCc2ccc(N(C)C)cc2)c1C(=O)N1CCCC1	22.4	-2.7	3.2	4.4	98.2*
CCOC(=O)N1CCN(S(=O)(=O)c2ccc(C(=O)NNc3nc4cc(C)cc(C)c4s3)cc2)CC1	-20.9	-18.9	55.9*	15.0	1.9

Screening results (PubChem BioAssay)
